TEAD-YAP block = TEAD-YAP interaction inhibition | 640,000 compounds, 1.4% hits | inhibition, % at 9.12 µM | HEK-TIYL cells, TEAD-Gal4/YAP UAS-luciferase luminescence; in the data active means inhibition above about 32%
MITF inh = human MITF inhibition, primary screen. O75030. 650,000 compounds, 0.91% hits. AlphaScreen MITF homodimerization, bead proximity signal. inhibition, % at 2.6 µM; in the data active means inhibition above about 50%
GPR151 ag = human GPR151 activation. PathHunter beta-arrestin GPR151 cells, luminescence. activation, % at 11.2 µM. 650,000 compounds, 1% hits. AID 1508602; in the data active means activation above about 4.9%
FBW7 act = activators of human E3 ligase FBW7; Q969H0; 650,000 compounds, 0.13% hits; normalized activity (activation), % at 26.1 µM; AlphaScreen FBW7–phospho-cyclin E peptide binding, activator screen; AID 1259310; in the data active means normalized activity above about 1.9%;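 further: purified mutant Fbw7 with reduced substrate affinity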
Large screens that a line does not name were inactive. The list is not random: actives were taken first. Their share in the collection is about 3.5%.

COc1ccccc1N1CCN(C(=O)CSc2nc3ccc(N4CCOCC4)cc3c(=O)n2Cc2ccccc2)CC1	none
CC1CCC2(CC1)NC(=O)N(C(=O)CCl)C2=O (stereo not given)	none
Nc1ccc2nc(SCC(=O)c3ccc([N+](=O)[O-])cc3)sc2c1	none
Cc1cc(CNC(=O)CCC2(Cc3ccc(F)cc3)CCC(=O)N2)nn1C (stereo not given)	none
C=CCNc1cc(-c2ccccc2)nc(-c2ccccn2)n1	TEAD-YAP block 88
COc1ccc(-c2cc(C(F)(F)F)n3nc(C(=O)NC(C)(C)C)cc3n2)cc1OC	FBW7 act 1.9
CC[n+]1ccc(/C=C2\C=Cc3cc(C)ccc3N2C)cc1	TEAD-YAP block 58
Cc1nc(NCc2ccc(Cl)cc2)c2c(C)c(C)sc2n1	TEAD-YAP block 39.2
COc1ccc(NC(=O)CCSc2nc3ccccc3s2)cc1	none
COC(=O)C(NC(C)=O)(Nc1sc2c(c1C#N)CCCC2)C(F)(F)F (stereo not given)	none
Cc1ccc(-c2ncn(-c3ccc(Nc4nccc(-c5ccc(Cl)nc5)n4)cc3)n2)cn1	none
O=C(N/N=C/c1ccc(Br)s1)c1ccncc1	TEAD-YAP block 36
COc1cccc(N2C(=O)NC(=O)/C(=C/c3ccc([N+](=O)[O-])o3)C2=O)c1	MITF inh 67
CCOC(=O)c1ccc(NC(=O)C(=O)Nc2ccc3nc4n(c(=O)c3c2)CCCCC4)cc1	none
COc1ccc(S(=O)(=O)Nc2ccc3c(c2)COC3=O)cc1OC	none
Cc1ccc(NC(=S)NCCN2CCCCC2)cc1	none
c1ccc(CSc2nn3cnnc3s2)cc1	TEAD-YAP block 58
CC(C)C(=O)N1CCCC(c2nnc(-c3ccccc3F)s2)C1 (stereo not given)	TEAD-YAP block 93
O=C1C(=O)N(CCO)C(c2ccc(Br)cc2)/C1=C(/O)c1ccccc1 (stereo not given)	none
O=C1CSC(=Nc2ccc3ccccc3c2)N1	none
Cc1ccc(S(=O)(=O)N(C)c2ccc(C(=O)N3C(C)CCCC3C)cc2)cc1 (stereo not given)	TEAD-YAP block 48
Cc1ccn2cc(-c3ccc4ccccc4c3)nc2c1	TEAD-YAP block 63
CC(C)OC(=O)COc1cc(O)c2c(=O)cc(-c3ccccc3)oc2c1	none
O=C1C(=O)N(Cc2cccc3ccccc23)c2ccc([N+](=O)[O-])cc21	TEAD-YAP block 35
Cc1cccc(/C=C2\SC(=S)N(CCC(=O)O)C2=O)c1	TEAD-YAP block 34
CCOC(=O)C(C)OC(=O)c1ccc(Cl)c([N+](=O)[O-])c1 (stereo not given)	none
COc1ccc(NC(=O)C(=O)NCC2CCCN2S(=O)(=O)c2ccc(C)cc2)cc1 (stereo not given)	TEAD-YAP block 61
CC1=C(C)/C(=N\S(=O)(=O)c2ccc(C)cc2)C=C(N(C)C)C1=O	MITF inh 83.7
COc1ccc(OCC(=O)Nc2ccc(-c3cc4ccccc4oc3=O)cc2)cc1	TEAD-YAP block 43.3
CC(=O)c1ccc(NC(=O)c2cnn3ccccc23)cc1	TEAD-YAP block 91
CCCCOC(=O)c1ccc2c(c1)C(=O)N(c1cccc(Cl)c1)C2=O	none
CS(=O)(=O)N(CC(=O)N1CCOCC1)c1ccc(Oc2ccccc2)cc1	none
Cc1ccnc(NC(c2ccccc2C)c2ccc3cccnc3c2O)c1 (stereo not given)	TEAD-YAP block 89.8
CN1CCN(c2ccnc3c(-c4ccc(Cl)cc4)cnn23)CC1	none
O=C(Nc1cc(Cl)ccc1O)c1ccc(Cl)c(C(=O)c2ccc(Cl)cc2)c1	TEAD-YAP block 32.7
CCN(CC)c1ccc(NC(=O)c2ccc(-c3cccc(Cl)c3)o2)cc1	none
COc1ccc(NC(=O)c2cc(C(C)C)n(-c3nc4ccccc4s3)n2)c(OC)c1	TEAD-YAP block 64
Nc1ccc(-c2nc3cc(N)ccc3s2)cc1	TEAD-YAP block 47
CC(C)N(C(=O)CN(c1cccc(Cl)c1Cl)S(=O)(=O)c1ccccc1)C(C)C	none
COc1ccc(C(=O)n2nc(N)c3cc4ccc(C)cc4nc32)cc1OC	none
O=c1cc2oc3cc(O)c(O)cc3c(-c3ccccn3)c-2cc1O	MITF inh 86
S=C(NCc1ccc(Cl)cc1)Nc1ccncc1	TEAD-YAP block 43.8
Cc1ccc(C(=O)N/N=C/c2cc([N+](=O)[O-])cc(Br)c2O)cc1	none
CCN(CC)c1cc(-c2ccc(F)cc2)nc(-c2ccccn2)n1	TEAD-YAP block 53, MITF inh 58
CCNC(=S)NNC(=O)c1ccc(NC(=O)CC#N)cc1	none
Cc1cc(C)n2nc(SC(C)C(=O)NC3CCCC3)nc2n1 (stereo not given)	none
CC(C)CCN1CCN2C(=O)[C@H](CCCCN)NC(=O)[C@H]2C1	none
O=C1N=C(N2CCOCC2)S/C1=C\c1c2ccccc2cc2ccccc12	none
O=C(O)C1Cc2c([nH]c3ccccc23)C(c2ccc(Cl)cc2Cl)N1 (stereo not given)	none
COC(=O)C1=CN(Cc2ccc(OC)cc2)C=C(C(=O)OC)C1c1ccc(OC)c(OCc2ccccc2)c1	TEAD-YAP block 50
O=C(Nc1cc(Cl)ccc1Oc1ccc(Cl)c2ccccc12)c1cc(Cl)cc(Cl)c1O	none

Bioassay records deposited in PubChem by The Scripps Research Institute Molecular Screening Center.
